Test results reported in the supplement of paper PMC8728848.
This excerpt belongs to a sample that is enriched for the strongest signals.

What was measured:
Test in all cases: glycan array binding signal (z-score within array); higher = stronger binding
Details in all cases: glycan notation: IUPAC condensed, linker removed
[1] = target: Gal(b1-4)GlcNAc(b1-2)Man(a1-3)[Gal(b1-4)GlcNAc(b1-2)Man(a1-6)]Man(b1-4)GlcNAc(b1-4)GlcNAc
Outline: (§1)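 From the Consortium for Functional Glycomics database, 3228 arrays were curated, keeping only those whose protein sequence was available. Binding is given as a within-array Z-score averaged across arrays sharing a protein sequence and across linkers. Negative Z-scores can be read as non-binding.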

[2] = target: Gal(b1-4)GlcNAc(b1-2)Man(a1-3)[GlcNAc(b1-2)Man(a1-6)]Man(b1-4)GlcNAc(b1-4)GlcNAc
Outline: as §1

[3] = target: Gal(b1-4)GlcNAc(b1-2)[Gal(b1-4)GlcNAc(b1-4)]Man(a1-3)[GlcNAc(b1-4)][Gal(b1-4)GlcNAc(b1-2)[Gal(b1-4)GlcNAc(b1-6)]Man(a1-6)]Man(b1-4)GlcNAc(b1-4)GlcNAc
Outline: as §1

[4] = target: Gal(b1-4)GlcNAc(b1-3)Gal(b1-3)GalNAc
Outline: as §1

[5] = target: Gal(b1-4)GlcNAc(b1-3)Gal(b1-4)Glc
Outline: as §1

[6] = target: Gal(b1-4)GlcNAc(b1-3)Gal(b1-4)GlcNAc(b1-3)Gal(b1-4)GlcNAc(b1-3)Gal(b1-4)GlcNAc(b1-3)Gal(b1-4)GlcNAc(b1-2)[Gal(b1-4)GlcNAc(b1-3)Gal(b1-4)GlcNAc(b1-3)Gal(b1-4)GlcNAc(b1-3)Gal(b1-4)GlcNAc(b1-3)Gal(b1-4)GlcNAc(b1-6)]Man(a1-6)[Gal(b1-4)GlcNAc(b1-3)Gal(b1-4)GlcNAc(b1-3)Gal(b1-4)GlcNAc(b1-3)Gal(b1-4)GlcNAc(b1-3)Gal(b1-4)GlcNAc(b1-2)Man(a1-3)]Man(b1-4)GlcNAc(b1-4)[Fuc(a1-6)]GlcNAc
Outline: as §1

[7] = target: Gal(b1-4)GlcNAc(b1-6)[Gal(b1-4)GlcNAc(b1-3)]GalNAc
Outline: as §1

[8] = target: Gal6S(b1-4)Glc6S
Outline: as §1

[9] = target: GalNAc(b1-3)Gal(a1-4)Gal(b1-4)GlcNAc(b1-3)Gal(b1-4)Glc
Outline: as §1

[10] = target: GalNAc(b1-4)GlcNAc(b1-2)Man(a1-3)[GalNAc(b1-4)GlcNAc(b1-2)Man(a1-6)]Man(b1-4)GlcNAc(b1-4)GlcNAc
Outline: as §1

[11] = target: Glc(b1-4)Glc
Outline: as §1

[12] = target: GlcNAc(a1-4)Gal(b1-4)GlcNAc(b1-3)Gal(b1-4)[Fuc(a1-3)]GlcNAc(b1-3)Gal(b1-4)[Fuc(a1-3)]GlcNAc
Outline: as §1

[13] = target: GlcNAc(b1-2)[GlcNAc(b1-4)]Man(a1-3)[GlcNAc(b1-4)][GlcNAc(b1-2)[GlcNAc(b1-6)]Man(a1-6)]Man(b1-4)GlcNAc(b1-4)GlcNAc
Outline: as §1

[14] = target: GlcNAc(b1-3)Gal(b1-4)GlcNAc(b1-3)Gal(b1-4)GlcNAc(b1-3)GalNAc
Outline: as §1

[15] = target: Neu5Ac(a2-3)Gal(b1-3)GalNAc(b1-3)Gal(a1-4)Gal(b1-4)Glc
Outline: as §1

[16] = target: Neu5Ac(a2-3)Gal(b1-3)GlcNAc(b1-3)GalNAc
Outline: as §1

[17] = target: Neu5Ac(a2-3)Gal(b1-4)GlcNAc(b1-2)[Neu5Ac(a2-3)Gal(b1-4)GlcNAc(b1-6)]Man(a1-6)[Neu5Ac(a2-3)Gal(b1-4)GlcNAc(b1-2)Man(a1-3)]Man(b1-4)GlcNAc(b1-4)GlcNAc
Outline: as §1

[18] = target: Neu5Ac(a2-3)Gal(b1-4)GlcNAc(b1-3)Gal(b1-4)GlcNAc(b1-3)Gal(b1-4)GlcNAc(b1-2)Man(a1-3)[Neu5Ac(a2-3)Gal(b1-4)GlcNAc(b1-3)Gal(b1-4)GlcNAc(b1-3)Gal(b1-4)GlcNAc(b1-2)Man(a1-6)]GalNAc
Outline: as §1

[19] = target: Neu5Ac(a2-3)[GalNAc(b1-4)]Gal(b1-4)Glc
Outline: as §1

[20] = target: Neu5Ac(a2-6)Gal(b1-4)GlcNAc(b1-2)Man(a1-3)[Man(a1-6)]Man(b1-4)GlcNAc(b1-4)GlcNAc
Outline: as §1

[21] = target: Neu5Ac(a2-6)Gal(b1-4)GlcNAc(b1-2)Man(a1-3)[Neu5Ac(a2-3)Gal(b1-4)GlcNAc(b1-2)Man(a1-6)]Man(b1-4)GlcNAc(b1-4)GlcNAc
Outline: as §1

[22] = target: Neu5Ac(a2-6)Gal(b1-4)GlcNAc(b1-2)[Neu5Ac(a2-6)Gal(b1-4)GlcNAc(b1-4)]Man(a1-3)[GlcNAc(b1-4)][Neu5Ac(a2-6)Gal(b1-4)GlcNAc(b1-2)[Neu5Ac(a2-6)Gal(b1-4)GlcNAc(b1-6)]Man(a1-6)]Man(b1-4)GlcNAc(b1-4)GlcNAc
Outline: as §1

[23] = target: Neu5Ac(a2-6)Gal(b1-4)GlcNAc(b1-3)Gal(b1-4)GlcNAc(b1-3)GalNAc
Outline: as §1

[24] = target: Neu5Ac(a2-6)Gal(b1-4)GlcNAc(b1-6)[Gal(b1-3)GlcNAc(b1-3)]Gal(b1-4)Glc
Outline: as §1

[25] = target: Neu5Ac(a2-6)Gal(b1-4)GlcNAc(b1-6)[Gal(b1-3)]GalNAc
Outline: as §1

[26] = target: Neu5Ac(a2-8)Neu5Ac(a2-8)Neu5Ac(a2-8)Neu5Ac(a2-3)[GalNAc(b1-4)]Gal(b1-4)Glc
Outline: as §1

[27] = target: Neu5Gc(a2-8)Neu5Gc(a2-3)Gal(b1-4)GlcNAc
Outline: as §1

B1: PX14343C-bfa-541-26-541 (Bacteroides fragilis) (protein)
chain: KAPLDEIADDSFWSDETLVKYYVNDLYSEISVDGLQLQENRSDNSVSAQRDKYRASWFKFNYDMVSASDPQDDDVWEDYYVKVRKCNRFFERIGTSTIEESEKSRLTGEVHFLRAMFYFEMVKRYGGVILLDKVLTMEDNWEIPRSSEKECYDFILEDLKKATEMLPASYGSREKGRATKGAAYALKSRVELYDKRYEDVIKSCAEVYKLGYELVDGTTPEKYRSIWWTTNKDNKEIIFDVQYKSPDVYNNMMVCNMVTYINDKYGDRGWGGLGPTQELIDAFEMADGTPATQYSQAPADQVFDINTCGIYEGREPRFYANIVFHGSQIFFNADKGAVTVDRYLMDTPDKGDGSLTGYNVWKWIDYDNYNYPYAGAGSPDFSTNWIILRYAEIYLNDAEARLETGDVEGARKAVNMIRQRVGLPDLTESDPEKLRELIRKERRIEFAFEEQRFYDVRRWKIGPETQTTLHGVRFVSPTEFKVTKTDIRTWNDRLYLTPVPHDEIVRSSVLKQNLGY
glycan array binding signal (z-score) [1]: -1.05
glycan array binding signal (z-score) [2]: -1.28
glycan array binding signal (z-score) [3]: 3.53
glycan array binding signal (z-score) [4]: -0.401
glycan array binding signal (z-score) [5]: 0.261
glycan array binding signal (z-score) [6]: 0.758
glycan array binding signal (z-score) [7]: 0.249
glycan array binding signal (z-score) [8]: 1.46
glycan array binding signal (z-score) [9]: -0.667
glycan array binding signal (z-score) [10]: 3.4
glycan array binding signal (z-score) [11]: -0.686
glycan array binding signal (z-score) [12]: 1.91
glycan array binding signal (z-score) [13]: 0.147
glycan array binding signal (z-score) [14]: -0.553
glycan array binding signal (z-score) [15]: 0.978
glycan array binding signal (z-score) [16]: 0.246
glycan array binding signal (z-score) [17]: 0.43
glycan array binding signal (z-score) [18]: 5.05
glycan array binding signal (z-score) [19]: 3.41
glycan array binding signal (z-score) [20]: 3.29
glycan array binding signal (z-score) [21]: 0.23
glycan array binding signal (z-score) [22]: -0.339
glycan array binding signal (z-score) [23]: -0.036
glycan array binding signal (z-score) [24]: 5.89
glycan array binding signal (z-score) [25]: -0.647
glycan array binding signal (z-score) [26]: 1.9
glycan array binding signal (z-score) [27]: -0.342
